Results: PubChem BioAssay (NCI)
This is part of a sample that, as a whole, favours compounds with a hit. Of some 79,000 tested, about 15% had one in any assay. Values without a mark were called inactive. Active and inactive are the calls of the source. No stated cut-off is given here; in the data, active means growth inhibition above about 70%; inactive means the rest. Where a SMILES comes first, the peptide text is derived from it. The star is where a group is joined. Boc = CC(C)(C)OC(=O)*; OBn = c1ccc(CO*)cc1

What was measured:
[1] = NCI Yeast Anticancer Drug Screen. Data for the rad50 strain (AID 155);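 further: 0% = growth of vehicle-only cultures of the same strain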; settings: S. cerevisiae rad50 strain growth inhibition; at 50.0 µM; stronger effect = higher value
In short: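 Vehicle-treated cultures provide the reference for the growth inhibition reported for compound-exposed, repair-deficient yeast.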

[2] = NCI Yeast Anticancer Drug Screen. Data for the mec2-1 strain (AID 157); settings: S. cerevisiae mec2-1 strain, at 50.0 µM, stronger effect = higher value
In short: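 Mutant yeast (mec2-1) grown with compound; growth inhibition relative to vehicle control reported.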

[3] = NCI Yeast Anticancer Drug Screen. Data for the sgs1 mgt1 strain (AID 161);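 further: 0% = growth of cultures given vehicle only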; settings: S. cerevisiae sgs1 mgt1 strain, at 50.0 µM, stronger effect = higher value
In short: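 Growth of a repair-deficient yeast mutant was monitored after compound treatment and expressed as inhibition relative to vehicle-treated cultures.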

[4] = NCI Yeast Anticancer Drug Screen. Data for the cln2 rad14 strain (AID 165);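 further: 0% = growth equal to vehicle treated cultures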; settings: S. cerevisiae cln2 rad14 strain, at 50.0 µM, stronger effect = higher value
In short: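 Readout is yeast growth inhibition versus vehicle-treated controls, using a strain with cln2 and rad14 alterations exposed to compound.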

[5] = NCI Yeast Anticancer Drug Screen. Data for the bub3 strain (AID 167); settings: S. cerevisiae bub3 mutant strain, at 50.0 µM, stronger effect = higher value
In short: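 Mutant yeast screening strain plus compound; vehicle-treated cultures serve as the 0% inhibition reference.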

[6] = NCI Yeast Anticancer Drug Screen. Data for the mlh1 rad18 strain (AID 175); settings: S. cerevisiae mlh1 rad18 strain growth inhibition; at 50.0 µM; stronger effect = higher value
In short: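 Genetically defined yeast (DNA repair-deficient) exposed to compounds; growth inhibition determined relative to vehicle.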

Row | Compound | growth inhibition [1] | growth inhibition [2] | growth inhibition [3] | growth inhibition [4] | growth inhibition [5] | growth inhibition [6]
1 | CC1(C)CCCN1C(=O)Nc1ccc([N+](=O)[O-])cc1[N+](=O)[O-] | 4.1% | -7.7% | 5.4% | -12.6% | -4.15% | -14.1%
2 | Cc1ccc(C(C)[N+](=O)[O-])cc1 (configuration not stated) | 13.2% | 18.1% | 18.4% | -13.7% | 0.45% | 18.2%
3 | COc1ccc(OC)c(/C=C/c2cnnc3ccccc23)c1 | 12.6% | 12.8% | 19.2% | -2.95% | 6.75% | 32%
4 | CCC1=NC(C(F)(F)F)(C(F)(F)F)N=C(N2CCOCC2)O1 | 23.8% | 6.15% | 9.2% | 14.4% | 22.4% | 2.2%
5 | CC(=O)OCC(OC(C)=O)C(OC(C)=O)C(OC(C)=O)C(S)S (configuration not stated) | 5.2% | 50.1% | 30.1% | -4.2% | 29.9% | 28.9%
6 | COC1OC(CBr)C(OC(=O)c2ccccc2)C(OC(C)=O)C1OC(C)=O (configuration not stated) | -23.9% | -4.6% | -12.2% | 11% | -1.5% | -22.8%
7 | CN(C)c1ccc(/C=C(\NC(=O)c2ccccc2)c2nn(C)c(=O)o2)cc1 | -15.8% | -4.8% | -11.1% | -20.9% | -1.4% | -22.6%
8 | CC(C)CC(NC(=O)OC(C)(C)C)C(=O)NC(CC(=O)OCc1ccccc1)C(=O)OCc1ccccc1 (stereo not drawn) (Boc-Leu-Asp(OBn)-OBn; configuration not given here) | 26.3% | -7.25% | 15.5% | 2.2% | 15.8% | 33.5%
9 | CC1CCC(C(C)C)=C(C2CCCCC2)C1 (configuration not stated) | -2.15% | 1.65% | -3.65% | -7.05% | -9.8% | 6.65%
10 | CCC(=O)OCC(OC(=O)CC)C(OC(=O)CC)C(OC(=O)CC)C(COC(=O)CC)OC(=O)CC (configuration not stated) | -0.5% | 6.95% | -16.6% | -31.6% | 1.35% | -3.75%
11 | CC(C)CNC(=O)C(=O)NCC(C)C | -4.65% | -9.7% | -1.6% | -41.5% | -21.4% | -2.4%
12 | CC(=O)N(CN1C(=O)CCC1C(=O)O)c1ccccc1Cl (configuration not stated) | 10.3% | 14.4% | -13.6% | -4.35% | -3.85% | -40.5%
13 | Cc1c(Cl)cccc1NC(=O)Oc1ccc(Cl)cc1 | 1.75% | -2.75% | -5.6% | -7.45% | -9.7% | -4.05%
14 | CN(C)c1ccc(N=C(C#CC#Cc2ccccc2)c2ccccc2)cc1 | 3.85% | -4% | 7.55% | -42.4% | -19.4% | 24.8%
15 | CCC[CH2][Sn]([CH2]CCC)([O]C(=O)c1nccnc1N)[O]C(=O)c1nccnc1N | 92.2% (active) | 92.5% (active) | 93% (active) | 92.2% (active) | 90.3% (active) | 88.2% (active)
16 | CCC(=O)Nc1nn[nH]n1 | -11.5% | -1.5% | -3.75% | 4.75% | 7.9% | -2.15%
17 | CCCCOC(=O)N1CCCCC1 | -9.75% | -8.15% | -17.3% | -5.9% | -14.3% | -5.75%
18 | CCCCCCCCCCCCCC(=O)N(CCCCCCCCC)CC(O)C(O)C(OC1OC(CO)C(O)C(O)C1O)C(O)CO (configuration not stated) | -13.8% | -41.4% | -17.4% | -28.4% | -49.1% | -56.5%
19 | O=C1c2c(-c3ccccc3)ccc(-c3ccccc3)c2C2(O)OC1(O)c1c(-c3ccccc3)ccc(-c3ccccc3)c1C2=O | 5.65% | 4.95% | 9.1% | -6.9% | 6.4% | -13.9%

Row | Compound | growth inhibition [1] | growth inhibition [2] | growth inhibition [3] | growth inhibition [4] | growth inhibition [5] | growth inhibition [6]
20 | CCCCC(ON=C(C)C)C(=O)OC (configuration not stated) | 19.3% | 31.6% | -10.2% | 12.1% | 1.25% | 24.4%
21 | COc1cc2oc(-c3ccc(O)cc3)cc(=O)c2c(OC)c1OC | -4.35% | -5.95% | -2.35% | -26.7% | 17.9% | 12.3%
22 | O=Nc1ccc(O)c2ncccc12 | 7.15% | -9.45% | 15.7% | -26.6% | 1.5% | 31%
23 | CCOC(=O)c1ccc(NC(C)=O)cc1 | 18% | 9.2% | 9.3% | -5.45% | -4.45% | 12.1%
24 | O=[N+]([O-])c1ccc(C=NC23CC4CC(CC(C4)C2)C3)cc1 | -8.05% | -11.1% | -0.35% | 14.2% | 5.55% | -3.9%
25 | CCCC(=O)Nc1ccc2c(ccn2COC)c1 | -37.2% | -2.2% | -2.05% | 8.7% | 8.45% | -18.2%
26 | C=C(C)COc1ccc(-c2ccccc2)cc1 | 24.5% | 7.35% | 8% | -4.95% | -3.85% | -3.2%
27 | CCOC(=O)c1ccc(OC)cc1 | -12.7% | -25.4% | -8.8% | 2.8% | -3.55% | -17.4%
28 | Cc1ccc([N+](=O)[O-])c(P(=O)(O)O)c1 | 12.6% | 13% | -14.7% | -3.45% | 3.4% | -12.2%
29 | CCCCCCCCC[N+]12CC[N+](CCCCCCCCC)(CC1)CC2 | 8.2% | 15.2% | -4.9% | 2.15% | 8.8% | 5.25%
30 | CCOC(=O)C1=C(C)NC(=O)NC1c1cccc(OC)c1O (configuration not stated) | 11% | 0.15% | 16.7% | 9.7% | 30.8% | 18.1%
31 | CC(C)N(C(=S)[S-])C(C)C.CC(C)N(C(=S)[S-])C(C)C.[Zn] | 96.8% (active) | 96.8% (active) | 97.8% (active) | 24.1% | 59.5% | 97% (active)
32 | CC1(C)OCC(Cc2ccc3c(c2)OCO3)CO1 | 1.7% | -11.1% | -5.75% | -32.2% | 22.5% | 2.25%
33 | O=C1NCC(c2ccccc2)(c2ccccc2)O1 | 26.9% | 11.3% | 10.3% | 11.8% | 4.45% | 19.4%
34 | O=C(O)c1ccc(O)c(C(=O)O)c1 | 12% | 11% | 20.6% | -14.7% | -6.15% | 16.8%
35 | CCOC(=O)c1nnc(-c2ccccc2)nc1Cl | -2.55% | 3.45% | 0.15% | -12.9% | 3.7% | 4%
36 | COc1cc(C)c([N+](=O)[O-])cc1[N+](=O)[O-] | 4.15% | 8.2% | 9.65% | -2.35% | -10.1% | 1%
37 | CC1=C(c2ccccc2)C(c2ccccc2)c2ccccc21 (configuration not stated) | 17.3% | 26.7% | 33.6% | 51.4% | 54.4% | 85.6% (active)
